Among the data in PubChem BioAssay (NCI) are growth values, retold here.

SMILES strings stand for the structures. The panel holds about 83,000 compounds, 20% with a hit somewhere; the sample as a whole holds those more often.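 Single-concentration screen, 48 h exposure, 96-well plates. Endpoint: percent growth. Below 10 = active.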 Unmarked numbers belong to inactive results. Activity calls are given as the source filed them.

The first experiment deals with SK-MEL-2 melanoma. Nature of the experiment: NCI-60 one-dose screen, 48 h (100 = growth as untreated, 0 = no growth, -100 = all killed). Conditions: 10 µM unless noted.
As to `O=C(O)C(O)C(O)C(=O)O.[NH-]C1CCCCC1[NH-].[Pt+2]` (stereo not drawn), the growth is 109%.
Still for that read-out and setting: with `Cc1ccc(Nc2c(C(N)=O)cnc3ccc(-c4csc(N)n4)cc23)cc1` the figure was 110%; with `Cl/C(=N\Nc1ccccc1)c1ccccc1`, 96.6%.
Same read-out and setting: with `COc1cc(-c2c3sc(=O)[nH]c3nc3c2c(=O)[nH]n3C(C)C)cc2c1OCO2` the figure was 101%.
On the same count and under the same terms, with `COC(=O)C12C3C(=O)N(c4ccc(OC)cc4)C(=O)C3C(c3cn(-c4ccccc4)nc3C)N1[C@H](c1cn(-c3ccccc3)nc1C)[C@@H]1C(=O)N(c3ccc(OC)cc3)C(=O)[C@@H]12` (stereo partly drawn) the figure was 107%.
On to `O=C(NC(Cc1ccccc1)C(=O)CCl)OCc1ccccc1` (stereo not drawn), for which the growth was 8.62% (active).
Same read-out and setting: with `CCCCCC(=O)N(CCCC)CCCC` the figure was 124%; with `COc1cccc(/C=C2/C(=O)N(Cc3ccco3)SC2=S)c1OC`, 93.1%.
Still for that read-out and setting: next, `COc1ccc(-c2cc(/C=C3\C(=O)Nc4ccc(Cl)cc43)[nH]n2)cc1`: 51.2%.
On to `Nc1ccc(N2CCOCC2)cc1`, for which the growth was 91.8%.
Take `COc1cc(C2CC(=O)Nc3c2c(C)nn3-c2nc3ccccc3[nH]2)cc(OC)c1OC` (stereo not drawn): the growth is 106%.
Still for that read-out and setting: next, `CN1CCCCC1CCN1c2ccccc2Sc2ccc(Br)cc21` (stereo not drawn): 69.5%; `Cc1ccc(C2CC3c4ccccc4C2C2CCCCN32)cc1` (stereo not drawn): 88.2%; `CCOC(=O)CC(C)=N`: 111%.
Still for that read-out and setting: next, `N=S(=O)(NC(=O)c1ccc(Cl)cc1Cl)c1ccc(Br)s1` (stereo not drawn): 116%.
Still for that read-out and setting: with `COc1ccc(CN(c2ccc(C)cc2)C2OC(=O)c3ccccc32)cc1OC` (stereo not drawn) the figure was 95.3%; with `c1c2c(cc3c1OCO3)Cc1cc3c(cc1Cc1cc4c(cc1C2)OCO4)OCO3`, 115%; with `CCCCCCCCCCCCS(=O)CC(C)O` (stereo not drawn), 112%.
As for `Cc1cccc(NC(=O)c2sc3nc4c(cc3c2N)C(=O)CCC4)c1`, the growth was 64.7%.
Same read-out and setting: next, `O=[N+]([O-])c1cccc(C2CC(c3ccccc3)=Nc3ccccc3S2)c1` (stereo not drawn): 95.4%; `CCOC(=O)/C=C/c1ccc(C(=O)OCC)[nH]1`: 47%; `COC1C/C(=N\O)C2OC(c3ccccc3)OCC2O1` (stereo not drawn): 93.3%.
Still for that read-out and setting: next, `Cc1cc(Nc2nc(N3CCN(C)CC3)nc3ccccc23)n[nH]1`: 43.5%; `O=C1Nc2ccccc2/C1=C/C(=N/c1nnc(-c2ccccc2)s1)c1ccccc1`: 97.4%.
Regarding `COc1ccc(N(Cc2cc(OC)c(OC)c(OC)c2)C2OC(=O)c3ccccc32)cc1` (stereo not drawn), the growth was 21.5%.
On the same count and under the same terms, with `Cc1csc2ccc(Cl)cc12` the figure was 99.7%; with `O=C1Nc2ccccc2/C1=C/C(=N/c1nnc(-c2ccc(Cl)cc2)s1)c1ccccc1`, 97.2%.
With `CC(=O)OCC1OC(OC2=C(CC=C(Cl)Cl)C(=O)c3ccccc3C2=O)C(OC(C)=O)C(OC(C)=O)C1OC(C)=O` (stereo not drawn), the growth was 61.3%.
Still for that read-out and setting: next, `O=C(/C=C/c1ccc(B(O)O)cc1)/C=C/c1ccc(B(O)O)cc1`: 110%.

The subject of another experiment is EKVX NSCLC. The experiment is described as above. Conditions: 10 µM unless noted.
With `CC(C)(C)n1cc(-c2ccnc(NCCNS(=O)(=O)c3ccccc3)c2)c(-c2cccc(O)c2)n1`, the growth is 63.4%.
The same measure, in the same setting: with `CC/C(Cc1ccccc1)=C(/c1ccc(O)cc1)c1ccc(OCCN2CCCC2)cc1` the figure was -21.4% (active).
On the same count and under the same terms, next, `CCOC(=O)C(C#N)C1CCCCC1` (stereo not drawn): 94.9%; `CC(C)[C@H]1COC(=O)N1[C@@H]1C(=O)N([C@@H](CCC(=O)N2CCN(C3CCCC3)CC2)C(=O)N[C@@H]2CCCc3ccccc32)[C@@H]1/C=C/c1cccc(Br)c1`: 48.2%.
Still for that read-out and setting: next, `COc1cccc(/C=C\C(=O)c2ccccc2)c1`: 90.7%; `NS(=O)(=O)c1ccc(-n2ncc3c(=O)[nH]c(CN4CCN(c5cc6c(cc5F)c(=O)c(C(=O)O)cn6C5CC5)CC4)nc32)cc1`: 92.6%; `CC1(C)CC(C(=O)OCCCCCCCCCCC[P+](c2ccccc2)(c2ccccc2)c2ccccc2)C(C)(C)N1O` (stereo not drawn): -32.6% (active).
In the case of `COc1ccc(/C(=C/c2ccc3ccccc3c2)c2nn[nH]n2)cc1OC`, the growth was 43.9%.
On to `CS(CCCCN=C=S)=NC(=O)c1c(F)c(F)c(F)c(F)c1F` (stereo not drawn), for which the growth was 97.8%.
The same measure, in the same setting: next, `Cc1cc2cc3cc(C)c(N(C)C)cc3[n+](C)c2cc1N(C)C`: 52%.

The test system of the next experiment is SN12C renal. The description is as above. The conditions noted are these: 10 µM unless noted.
`O=C(O)C(O)C(O)C(=O)O.[NH-]C1CCCCC1[NH-].[Pt+2]` (stereo not drawn): the growth is 106%.
On to `Cc1ccc(Nc2c(C(N)=O)cnc3ccc(-c4csc(N)n4)cc23)cc1`, for which the growth was 108%.
For the compound `Cl/C(=N\Nc1ccccc1)c1ccccc1`, the growth was 93.2%.
For `COc1cc(-c2c3sc(=O)[nH]c3nc3c2c(=O)[nH]n3C(C)C)cc2c1OCO2`, the growth was 99.4%.
Same read-out and setting: with `CC(C)(C)n1cc(-c2ccnc(NCCNS(=O)(=O)c3ccccc3)c2)c(-c2cccc(O)c2)n1` the figure was 71.8%; with `COC(=O)C12C3C(=O)N(c4ccc(OC)cc4)C(=O)C3C(c3cn(-c4ccccc4)nc3C)N1[C@H](c1cn(-c3ccccc3)nc1C)[C@@H]1C(=O)N(c3ccc(OC)cc3)C(=O)[C@@H]12` (stereo partly drawn), 104%; with `CC/C(Cc1ccccc1)=C(/c1ccc(O)cc1)c1ccc(OCCN2CCCC2)cc1`, -11.6% (active).
On the same count and under the same terms, with `O=C(NC(Cc1ccccc1)C(=O)CCl)OCc1ccccc1` (stereo not drawn) the figure was 56.7%; with `CCCCCC(=O)N(CCCC)CCCC`, 96.3%; with `COc1cccc(/C=C2/C(=O)N(Cc3ccco3)SC2=S)c1OC`, 97.6%.
Regarding `COc1ccc(-c2cc(/C=C3\C(=O)Nc4ccc(Cl)cc43)[nH]n2)cc1`, the growth was 63.1%.
As to `CCOC(=O)C(C#N)C1CCCCC1` (stereo not drawn), the growth is 79.6%.
`CC(C)[C@H]1COC(=O)N1[C@@H]1C(=O)N([C@@H](CCC(=O)N2CCN(C3CCCC3)CC2)C(=O)N[C@@H]2CCCc3ccccc32)[C@@H]1/C=C/c1cccc(Br)c1`: the growth is 38%.
On the same count and under the same terms, with `Nc1ccc(N2CCOCC2)cc1` the figure was 94%; with `COc1cccc(/C=C\C(=O)c2ccccc2)c1`, 70.1%.
On the same count and under the same terms, next, `NS(=O)(=O)c1ccc(-n2ncc3c(=O)[nH]c(CN4CCN(c5cc6c(cc5F)c(=O)c(C(=O)O)cn6C5CC5)CC4)nc32)cc1`: 95%.
As to `COc1cc(C2CC(=O)Nc3c2c(C)nn3-c2nc3ccccc3[nH]2)cc(OC)c1OC` (stereo not drawn), the growth is 91.3%.
Same read-out and setting: with `CN1CCCCC1CCN1c2ccccc2Sc2ccc(Br)cc21` (stereo not drawn) the figure was 73.3%; with `Cc1ccc(C2CC3c4ccccc4C2C2CCCCN32)cc1` (stereo not drawn), 90.3%; with `CCOC(=O)CC(C)=N`, 103%.
Take `N=S(=O)(NC(=O)c1ccc(Cl)cc1Cl)c1ccc(Br)s1` (stereo not drawn): the growth is 94.4%.
On the same count and under the same terms, with `COc1ccc(CN(c2ccc(C)cc2)C2OC(=O)c3ccccc32)cc1OC` (stereo not drawn) the figure was 99.1%; with `c1c2c(cc3c1OCO3)Cc1cc3c(cc1Cc1cc4c(cc1C2)OCO4)OCO3`, 98.5%.
The same measure, in the same setting: with `CCCCCCCCCCCCS(=O)CC(C)O` (stereo not drawn) the figure was 106%.
The same measure, in the same setting: next, `CC1(C)CC(C(=O)OCCCCCCCCCCC[P+](c2ccccc2)(c2ccccc2)c2ccccc2)C(C)(C)N1O` (stereo not drawn): -36% (active).
`COc1ccc(/C(=C/c2ccc3ccccc3c2)c2nn[nH]n2)cc1OC`: the growth is 37.2%.
On the same count and under the same terms, next, `Cc1cccc(NC(=O)c2sc3nc4c(cc3c2N)C(=O)CCC4)c1`: 44.2%; `O=[N+]([O-])c1cccc(C2CC(c3ccccc3)=Nc3ccccc3S2)c1` (stereo not drawn): 95.5%; `CCOC(=O)/C=C/c1ccc(C(=O)OCC)[nH]1`: 80.7%.
In the case of `CS(CCCCN=C=S)=NC(=O)c1c(F)c(F)c(F)c(F)c1F` (stereo not drawn), the growth is 61.1%.
On the same count and under the same terms, with `COC1C/C(=N\O)C2OC(c3ccccc3)OCC2O1` (stereo not drawn) the figure was 104%.
Regarding `Cc1cc(Nc2nc(N3CCN(C)CC3)nc3ccccc23)n[nH]1`, the growth was 68.1%.
Same read-out and setting: with `O=C1Nc2ccccc2/C1=C/C(=N/c1nnc(-c2ccccc2)s1)c1ccccc1` the figure was 41.8%; with `COc1ccc(N(Cc2cc(OC)c(OC)c(OC)c2)C2OC(=O)c3ccccc32)cc1` (stereo not drawn), 52.8%.
`Cc1csc2ccc(Cl)cc12`: the growth was 93.1%.
With `O=C1Nc2ccccc2/C1=C/C(=N/c1nnc(-c2ccc(Cl)cc2)s1)c1ccccc1`, the growth is 35.5%.
Take `CC(=O)OCC1OC(OC2=C(CC=C(Cl)Cl)C(=O)c3ccccc3C2=O)C(OC(C)=O)C(OC(C)=O)C1OC(C)=O` (stereo not drawn): the growth was 85.8%.
Turning to `O=C(/C=C/c1ccc(B(O)O)cc1)/C=C/c1ccc(B(O)O)cc1`, the growth is 57.5%.
Still for that read-out and setting: with `Cc1cc2cc3cc(C)c(N(C)C)cc3[n+](C)c2cc1N(C)C` the figure was 10.7%.
